# Laboratory results taken from PubChem BioAssay (Tox21).
# Results filed as inconclusive are left out. The source made the active and inactive calls. The call rests on the fitted dose curve; in most records, active means well fitted inhibition curve with a large enough effect in the repeat runs; inconclusive means weak or mixed curves, or effect the other way; inactive means no such curve, though single readings can be large or run the other way.
# Target: Nuclear receptor subfamily 1 group I member 3 (Homo sapiens) (UniProt Q14994)
# Sequence (Q14994 whole entry, looked up): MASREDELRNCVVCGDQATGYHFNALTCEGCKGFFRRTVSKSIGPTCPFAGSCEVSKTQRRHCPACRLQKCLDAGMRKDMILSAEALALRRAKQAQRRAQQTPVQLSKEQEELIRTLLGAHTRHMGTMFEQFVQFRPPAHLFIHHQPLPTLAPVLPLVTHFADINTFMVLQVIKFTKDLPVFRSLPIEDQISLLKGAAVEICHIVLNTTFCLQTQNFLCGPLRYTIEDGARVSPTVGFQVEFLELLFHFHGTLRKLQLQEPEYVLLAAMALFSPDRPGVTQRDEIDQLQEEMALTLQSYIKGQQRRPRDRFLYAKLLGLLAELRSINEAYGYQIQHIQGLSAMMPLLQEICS
# Test: qHTS assay to identify small molecule antagonists of the constitutive androstane receptor (CAR) signaling pathway (AID 1224838);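 further: HepG2 cells stably expressing hCAR with CYP2B6 luciferase reporter stimulated by CITCO; nearly all actives have a fitted effect of over 40% in size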
# Details: HepG2-CYP2B6-hCAR luciferase, CITCO-stimulated, 24 h; series mostly up to 92.4 µM; activity, negative = inhibition: at the top concentration
# Description: U.S. Tox21 Program National Center for Advancing Translational Sciences [NCATS] NIH Chemical Genomics Center [NCGC] U.S. Environmental Protection Agency [EPA] National Institutes of Environmental Health Sciences [NIEHS] National Toxicology Program [NTP] U.S. Food and Drug Administration [FDA] Tox21 Assay Overview: The constitutive androstane receptor (CAR) is a nuclear receptor which regulates multiple drug metabolizing enzymes (DMEs) and transporters. Activating CAR will generally increase the transcription and subsequent translation of CYP2B6 and CYP3A4. These two DMEs represent about 50% of the drug metabolizing potential in the body. When CAR is deactivated, the metabolizing potential in the body will decrease, subsequently increasing the toxicity in the body or lowering the therapeutic potential of a pro-drug. Recently, there have also been studies performed indicating CARs role in energy metabolism and cancer therapy. Therefore, inhibiting CARs activity could have a potential effect on diabetes and cancer. Identifying environmental toxins and compounds which modulate CAR, through the use of the Tox21 10K compound collection, will be an important step in determining the toxicity and potential therapeutic effects these factors will have on the human body.
# Tox21 Assay Protocol Summary: A double-stable (hCAR and CYP2B6-2.2kb) transfected cell line, derived from human hepatoma (HepG2) cells, was utilized for the duration of the quantitative high-throughput screens. The HepG2-CYP2B6-hCAR cells suspended in DMEM culture medium supplemented with 10% FBS, 5 ug/mL blasticidin, 0.5 mg/mL geneticin, 100 U/mL penicillin and 100 ug/mL streptomycin were dispensed at 2500 cells/4 uL/well in 1536-well white solid bottom plates using a Multidrop Combi. After the assay plates were incubated at 37 C/5% CO2 for 4 hrs, 23 nL of compounds at 15 concentrations (from 5-48 columns) or positive control (from 1 to 4 columns) were transferred to the assay plates using a Pintool station. One uL of CITCO, was added using a Flying Reagent Dispenser to generate a final concentration of 50 nM CITCO inside each well. After a 24 hr incubation period at 37 C/5% CO2, four uL of ONE-Glo reagent was added into the assay plates using a Flying Reagent Dispenser. After a 30 min incubation period at room temperature, the luminescence intensity in the assay plates was measured using a ViewLux plate reader.
# On the % scale 0 is the no-effect control and ±100 the full control effect; potency means the concentration at half of the fitted maximal effect.
Structure (SMILES),"activity, negative = inhibition",Potency
Nc1ccc(N=Nc2ccc(N)cc2)cc1,12.2% [at 42.5 µM] (inactive),
Cc1ccc(Cl)cc1N,3.94% (inactive),
O=C(O)/C=C/c1ccc(O)c(O)c1,3.92% (inactive),
CCc1ccc(C)cc1,12.2% (inactive),
Oc1cccc2[nH]ccc12,11.7% [at 42.5 µM] (inactive),
Cc1c[nH]c2ccccc12,0.0648% [at 42.5 µM] (inactive),
COc1ccc(-c2cc(C(F)F)nn2-c2ccc(S(N)(=O)=O)cc2)cc1F,55.1% [at 42.5 µM] (inactive),
O=C(O)c1ccc(O)cc1O,10.3% (inactive),
CCOC(=O)Oc1ccc(CCNC(=O)[C@H](CCSC)NC(C)=O)cc1OC(=O)OCC,38.2% [at 42.5 µM] (inactive),
CCCCCCCCCCCC(=O)OCC(O)CO (stereo not given),-5.81% (inactive),
SCCc1cnccn1,3.11% (inactive),
O=[N+]([O-])c1ccc2ncccc2c1,47% (inactive),
Nc1ccn([C@H]2CS[C@@H](CO)O2)c(=O)n1,-15.7% (inactive),
CCCCCCCCCCCSCC(=O)O,-10.7% (inactive),
C1CCCCC1,-2.06% (inactive),
CC(C)(C(=O)c1cccnc1)c1cccnc1,10.5% [at 42.5 µM] (inactive),
CCCCCCCCCCCCCC(=O)OCC(O)CO (stereo not given),-18.8% (inactive),
CCCCCc1ccco1,20.5% [at 42.5 µM] (inactive),
CCCCOCCOC(=O)c1cccnc1,8.43% [at 42.5 µM] (inactive),
CC1CCCO1 (stereo not given),-0.467% (inactive),

Structure (SMILES),"activity, negative = inhibition",Potency
O=C(O)c1cccc(Oc2ccccc2)c1,8.91% (inactive),
CCC(=O)OCc1ccc(OC)cc1,-5.6% (inactive),
CC(=O)Oc1cccc(O)c1,7.85% [at 42.5 µM] (inactive),
O=C(O)CNC(=O)c1ccccc1I,-14.7% [at 42.5 µM] (inactive),
CO[C@@H]1[C@@H](OC)[C@H](C)[C@@](O)(CC(=O)O)O[C@H]1[C@H](C)[C@H]1O[C@@]2(CC[C@@](C)([C@H]3CC[C@@](C)([C@@H]4O[C@@H]([C@H]5O[C@](C)(O)[C@H](C)C[C@@H]5C)C[C@@H]4OC4C[C@H](OC)[C@@H](OC)[C@H](C)O4)O3)O2)C[C@H](O)[C@H]1C (stereo not given in full),,9.44 µM (active)
O=S(=O)(Cl)c1c(Cl)cccc1Cl,4.87% (inactive),
CC(C)c1ccc(C#N)cc1,-7.1% (inactive),
CCCCCCCCCCCCCOC(=O)CCSCCC(=O)OCCCCCCCCCCCCC,5.4% [at 19 µM] (inactive),
Nc1ccc(F)cc1,-11% (inactive),
O=S(=O)(O)CO,-4% (inactive),
CCCC(=O)OC(=O)CCC,1.03% (inactive),
CC(C)C(O)C(C)(C)CO (stereo not given),,8.91 µM (active)
CNCc1ccc(NC(=O)c2c[nH]c3c2C(=O)CCC3)cc1,65.3% (inactive),
CC(O)Cn1cnc2c1c(=O)n(C)c(=O)n2C (stereo not given),12.6% [at 42.5 µM] (inactive),
O=C1OC[C@H](Cc2cccc(O)c2)[C@H]1Cc1cccc(O)c1,-16.8% [at 42.5 µM] (inactive),
O=C(O)CO,-10.6% (inactive),
CCCCCCCCCCCCCCCCCC(=O)OCC(CC)CCCC (stereo not given),-7.71% (inactive),
COC(=O)CC(C(C)=O)C(=O)OC (stereo not given),-0.328% (inactive),
O=C(O)CCC(=O)c1ccc(-c2ccccc2)cc1,49.9% [at 42.5 µM] (inactive),
CC(=O)C(C)=O,-6.19% (inactive),
